Measurements: PubChem BioAssay (NCATS)
“And” between values parts separate entries of the source, which are not always exact repeats. Equal values may be shown once. Records with an inconclusive call do not appear. Entries that show only a call come without a potency. Some structures have more than one record in an assay (separate samples or runs), and their calls can disagree. The source made the active and inactive calls. Unless noted, calls follow the shape of the dose curve; as a rule, active = well fitted curve in the direction sought with a large enough effect; inconclusive = small, poorly fitted or top-dose-only effect, or another doubt; inactive = no such curve, though single readings can be large; an effect the other way counts as inactive or inconclusive.

Experiments:
[1] = qHTS Screen of the MIPE 4.0 Collection Against Ewings Sarcoma (TC32) (AID 1259256); also: nearly all actives have a fitted effect of over 45% in size; also: potency is read from the fitted curve at half-maximal effect
Outline: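 Cells plated in serum-containing RPMI (5% FBS) and treated with compound dilutions for 48 h. Readout luminescent viability; normalization relied on vehicle (no inhibition) and media-only columns (full inhibition).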

[2] = P-glycoprotein substrates identified in KB-3-1 adenocarcinoma cell line, qHTS therapeutic library screen (AID 1346986); also: nearly all actives have a fitted effect of over 60% in size;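 also: potency is read from the fitted curve at half-maximal effect; potency is for cytotoxicity meaning loss of cell viability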
Outline: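 Viability read by CellTiter-Glo after 72 h compound exposure in dose-response of KB-3-1 and KB-8-5-11 (P-gp-high) cells. Hits needed AC50 < 10 uM, >50% maximum response and curve class -1.1 to -2.4. Cherry-picks retested ± tariquidar, including pcDNA/MDR-19 HEK-293 pair.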

[3] = P-glycoprotein substrates identified in KB-8-5-11 adenocarcinoma cell line, qHTS therapeutic library screen (AID 1346987); also: nearly all actives have a fitted effect of over 65% in size; also: potency is read from the fitted curve at half-maximal effect
Outline: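 Compounds are pinned in dose-response onto KB-8-5-11 cells (500 cells/well, colchicine-free medium) and left 72 h at 37 degree C. CellTiter-Glo luminescence then yields AC50 values.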

[4] = NS1 protein of Zika virus - qHTS assay to identify small molecule inhibitors in human HEK 293 cells (AID 1347053); also: nearly all actives have a fitted effect of over 55% in size; also: potency is read from the fitted curve at half-maximal effect
Outline: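 Read-out is a two-antibody TR-FRET for ZIKV NS1, normalized between uninfected cells and infected cells. Compound added 1 h before MR766 infection at MOI 0.5; human HEK 293 cells incubated 24 h, 37 C.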

[5] = qHTS of pediatric cancer cell lines to identify multiple opportunities for drug repurposing: Primary screen for TC32 cells (AID 1347089); also: nearly all actives have a fitted effect of over 60% in size; also: potency is read from the fitted curve at half-maximal effect
Outline: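 Measured quantity: luminescence from CellTiter-Glo, reflecting metabolically active TC32 cells following 48 h of compound. Curves came straight from multi-point titrations, with 8 or 11 points in primary and 11 in confirmatory screening.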

[6] = qHTS of pediatric cancer cell lines to identify multiple opportunities for drug repurposing: Primary screen for DAOY cells (AID 1347090); also: nearly all actives have a fitted effect of over 55% in size; also: potency is read from the fitted curve at half-maximal effect; as to activity change, negative = cytotoxic: series mostly up to about 46 µM
Outline: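 Cell viability, CellTiter-Glo luminescence; 500-1,000 cells/well, 8- or 11-point titration, 48 h compound exposure at 37 degrees C, 5% CO2. Controls: DMSO neutral, bortezomib 2.3 µM final as positive.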

[7] = Natriuretic polypeptide receptor (hNpr1) antagonism - Pilot counterscreen GloSensor control cell line (AID 1347045; calls by dose curve; also: series mostly up to about 38 µM)
Outline: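 Control counterscreen: luciferase cGMP-biosensor HEK293 cells (no Npr1) received compound for 30 min at room temperature after GloSensor substrate loading. Luminescence was measured before and 20 min after soluble guanylyl cyclase activation by 50 uM nitroprusside.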

[8] = molecular target: Atrial natriuretic peptide receptor 1 (Homo sapiens) (UniProt P16066); assay: Natriuretic polypeptide receptor (hNpr1) antagonism - Pilot screen (AID 1347049; calls by dose curve;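 also: HEK293 cells with hNpr1 and GloSensor cGMP luciferase stimulated by 0.1 nM hNppA; agonist-evoked cGMP luminescence read 20 min after hNppA addition; series mostly up to about 58 µM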)
Atrial natriuretic peptide receptor 1 (Homo sapiens), sequence (P16066 whole entry, looked up): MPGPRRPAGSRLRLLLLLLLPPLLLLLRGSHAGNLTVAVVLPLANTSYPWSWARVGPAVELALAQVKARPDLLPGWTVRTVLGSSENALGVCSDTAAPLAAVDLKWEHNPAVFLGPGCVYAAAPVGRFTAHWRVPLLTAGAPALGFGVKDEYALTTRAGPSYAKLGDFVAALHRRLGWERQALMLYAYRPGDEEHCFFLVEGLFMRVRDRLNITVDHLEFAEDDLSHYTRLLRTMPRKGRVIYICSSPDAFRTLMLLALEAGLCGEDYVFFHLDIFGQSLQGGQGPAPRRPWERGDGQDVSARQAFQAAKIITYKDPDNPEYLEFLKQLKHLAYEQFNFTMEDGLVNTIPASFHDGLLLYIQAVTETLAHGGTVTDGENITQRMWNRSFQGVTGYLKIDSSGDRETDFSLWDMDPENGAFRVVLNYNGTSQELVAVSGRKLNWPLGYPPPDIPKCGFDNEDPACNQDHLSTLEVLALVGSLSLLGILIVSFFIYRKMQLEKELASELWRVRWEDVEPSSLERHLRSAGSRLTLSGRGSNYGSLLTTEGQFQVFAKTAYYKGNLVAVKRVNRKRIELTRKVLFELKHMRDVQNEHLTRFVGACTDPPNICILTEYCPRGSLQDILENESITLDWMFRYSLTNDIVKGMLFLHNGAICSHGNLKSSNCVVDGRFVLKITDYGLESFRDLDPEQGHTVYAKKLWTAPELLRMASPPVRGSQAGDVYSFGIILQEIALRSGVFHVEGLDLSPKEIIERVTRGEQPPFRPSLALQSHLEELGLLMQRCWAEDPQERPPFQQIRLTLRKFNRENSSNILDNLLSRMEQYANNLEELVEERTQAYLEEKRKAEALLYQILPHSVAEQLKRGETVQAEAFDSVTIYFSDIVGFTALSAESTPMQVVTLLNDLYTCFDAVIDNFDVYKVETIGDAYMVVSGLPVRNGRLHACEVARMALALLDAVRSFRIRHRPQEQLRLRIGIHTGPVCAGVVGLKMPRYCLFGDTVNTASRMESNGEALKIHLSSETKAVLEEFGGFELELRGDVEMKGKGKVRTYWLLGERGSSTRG
Outline: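 Receptor antagonism read as cGMP-dependent luminescence in hNpr1/pGS-40F HEK293 cells: pre-read after 30 min compound exposure, post-read 20 min after hNppA agonist at 0.1 nM final, all at room temperature, protected from light; A-71915 titration as control.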

[9] = molecular target: Atrial natriuretic peptide receptor 2 (Homo sapiens) (UniProt P20594); assay: Natriuretic polypeptide receptor (hNpr2) antagonism - Pilot subtype selectivity assay (AID 1347050; calls by dose curve)
Atrial natriuretic peptide receptor 2 (Homo sapiens), sequence (P20594 whole entry, looked up): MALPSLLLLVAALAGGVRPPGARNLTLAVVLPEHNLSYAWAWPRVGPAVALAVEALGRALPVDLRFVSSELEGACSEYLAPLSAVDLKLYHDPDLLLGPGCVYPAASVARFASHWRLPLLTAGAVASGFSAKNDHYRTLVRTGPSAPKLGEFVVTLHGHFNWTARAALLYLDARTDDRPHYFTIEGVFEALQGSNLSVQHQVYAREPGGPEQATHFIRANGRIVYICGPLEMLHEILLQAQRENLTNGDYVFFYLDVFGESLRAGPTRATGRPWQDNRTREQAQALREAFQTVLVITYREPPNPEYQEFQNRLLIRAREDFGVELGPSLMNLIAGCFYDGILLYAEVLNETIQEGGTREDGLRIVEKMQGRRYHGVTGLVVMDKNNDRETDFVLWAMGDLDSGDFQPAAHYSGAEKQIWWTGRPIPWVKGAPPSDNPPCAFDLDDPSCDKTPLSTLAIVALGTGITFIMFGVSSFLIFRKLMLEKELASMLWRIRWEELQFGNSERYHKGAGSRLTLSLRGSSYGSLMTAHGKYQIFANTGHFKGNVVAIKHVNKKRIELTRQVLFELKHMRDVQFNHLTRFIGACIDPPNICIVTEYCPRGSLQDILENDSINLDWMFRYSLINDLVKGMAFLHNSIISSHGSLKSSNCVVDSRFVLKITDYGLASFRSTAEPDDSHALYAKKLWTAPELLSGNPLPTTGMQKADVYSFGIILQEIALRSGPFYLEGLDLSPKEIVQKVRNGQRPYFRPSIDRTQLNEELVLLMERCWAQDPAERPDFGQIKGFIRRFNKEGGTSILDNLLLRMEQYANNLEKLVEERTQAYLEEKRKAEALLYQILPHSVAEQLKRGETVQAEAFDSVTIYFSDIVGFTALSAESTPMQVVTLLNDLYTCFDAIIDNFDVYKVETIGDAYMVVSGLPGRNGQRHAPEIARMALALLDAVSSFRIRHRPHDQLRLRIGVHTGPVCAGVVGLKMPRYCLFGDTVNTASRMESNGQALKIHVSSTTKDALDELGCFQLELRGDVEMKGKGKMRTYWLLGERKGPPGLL
Outline: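 Antagonist mode: compounds (LOPAC1280, seven 1:5 dilutions) added 30 min before 1 nM hNppC stimulation of hNpr2-HEK293 cGMP-sensor cells; luminescence read before and 20 min after agonist at ambient temperature.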

[10] = molecular target: Parathyroid hormone/parathyroid hormone-related peptide receptor (Homo sapiens) (UniProt Q03431); assay: qHTS for PTHR1 Agonists: Optimization Screen against the NCGC LOPAC library (AID 1347079);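 also: GloSensor cAMP luminescence in HEK-293 GP2 cells expressing human PTHR1 with IBMX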
Parathyroid hormone/parathyroid hormone-related peptide receptor (Homo sapiens), sequence (Q03431 whole entry, looked up): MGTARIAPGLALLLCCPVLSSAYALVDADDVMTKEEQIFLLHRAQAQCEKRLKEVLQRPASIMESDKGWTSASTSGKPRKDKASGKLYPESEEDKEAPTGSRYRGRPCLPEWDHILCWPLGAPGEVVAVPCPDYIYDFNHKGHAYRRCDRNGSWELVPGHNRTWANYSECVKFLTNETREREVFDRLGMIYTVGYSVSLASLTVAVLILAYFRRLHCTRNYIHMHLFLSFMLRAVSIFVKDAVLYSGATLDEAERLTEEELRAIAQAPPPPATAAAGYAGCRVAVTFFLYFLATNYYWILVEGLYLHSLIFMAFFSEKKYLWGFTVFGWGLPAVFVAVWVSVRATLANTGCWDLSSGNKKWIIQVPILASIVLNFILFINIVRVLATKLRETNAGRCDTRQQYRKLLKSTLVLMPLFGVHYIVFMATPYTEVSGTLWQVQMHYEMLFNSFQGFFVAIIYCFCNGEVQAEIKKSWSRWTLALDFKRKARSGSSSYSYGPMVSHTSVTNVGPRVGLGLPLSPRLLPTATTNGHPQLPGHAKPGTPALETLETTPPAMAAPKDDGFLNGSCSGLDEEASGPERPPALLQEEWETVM
Outline: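 HEK-293 GP2 cells, PTHR1 + GloSensor cAMP; 3000 cells/well, o/n. Luciferin + IBMX 0.5mM each (stock), 1 hr 37C. Cpd titration, 1 hr 37C. Lum after 15 min RT. Ctrl M-PTH(1-15) top 10uM.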

Structure (SMILES): COc1cc2ncnc(Nc3cccc(Br)c3)c2cc1OC
- Potency [1]: 833 nM (active)
- Potency [2]: inactive and 18.4 µM (active)
- Potency [3]: inactive
- Potency [4]: inactive
- Potency [5]: inactive

Structure (SMILES): C=Cc1c(C)c2cc3nc(cc4[nH]c(cc5nc(cc1[nH]2)C(C)=C5CCC(=O)O)c(CCC(=O)OC)c4C)[C@@]1(C)C3=CC=C(C(=O)OC)[C@H]1C(=O)OC
- Potency [1]: 74.3 nM (active)
- Potency [2]: inactive
- Potency [3]: inactive
- Potency [4]: inactive
- Potency [5]: 5.87 µM (active)
- Potency [6]: 0.187 µM (active)

Structure (SMILES): C[C@@]12C[C@@]3(O)O[C@@H](O1)[C@]1(COC(=O)c4ccccc4)[C@@H]3C[C@@]12O[C@@H]1O[C@H](CO)[C@@H](O)[C@H](O)[C@@H]1O
- Potency [1]: inactive
- Potency [2]: inactive
- Potency [3]: inactive
- Potency [4]: inactive
- Potency [5]: inactive

Structure (SMILES): CC(C)N(CC[C@H](c1ccccc1)c1cc(CO)ccc1O)C(C)C
- Potency [1]: inactive
- Potency [2]: inactive
- Potency [3]: inactive
- Potency [4]: inactive
- Potency [5]: inactive
- Potency [6]: inactive

Structure (SMILES): COc1cc(C)c(C=CC(C)=CC=CC(C)=CC(=O)O)c(C)c1C
- Potency [1]: inactive
- Potency [2]: inactive
- Potency [3]: inactive
- Potency [4]: inactive
- Potency [5]: inactive

Structure (SMILES): CCN1CCN(C(=O)N[C@H](C(=O)N[C@@H]2C(=O)N3C(C(=O)O)=C(CSc4nnnn4C)CS[C@@H]23)c2ccc(O)cc2)C(=O)C1=O
- Potency [1]: inactive
- outcome [2]: inactive [at 9.29 µM]
- outcome [3]: inactive [at 9.29 µM]
- Potency [4]: inactive
- activity change, negative = cytotoxic [5]: 13.6% [at 9.17 µM] (inactive)
- activity change, negative = cytotoxic [6]: 8.24% [at 9.22 µM] (inactive)

Structure (SMILES): COc1ccc2cc([S+]([O-])Cc3ncc(C)c(OC)c3C)nc2c1
- Potency [1]: inactive
- Potency [2]: inactive
- Potency [3]: inactive
- outcome [7]: inactive
- outcome [8]: inactive
- outcome [9]: inactive
- outcome [10]: inactive
- Potency [5]: inactive
- Potency [6]: inactive

Structure (SMILES): Cc1ccc2nc(NCCN)c3ncc(C)n3c2c1
- Potency [1]: 4690 nM (active)
- Potency [2]: 5.17 µM (active)
- Potency [3]: 4.18 µM (active) and 6.51 µM (active)
- Potency [4]: 26.4 µM (active)
- Potency [6]: 14.8 µM (active)

Structure (SMILES): O=C(C[C@@H]1CC=CCCC(=O)O[C@H](c2ccccc2)CNC1=O)NCc1ccc(Cl)cc1
- Potency [1]: inactive
- Potency [2]: inactive
- Potency [3]: inactive
- Potency [4]: inactive
- Potency [5]: inactive

Structure (SMILES): CNC(=O)Nc1ccc(-c2nc(N3CC4CCC(C3)O4)c3cnn(C4CCC5(CC4)OCCO5)c3n2)cc1
- Potency [1]: 7.4 nM (active)
- Potency [2]: 0.0411 µM (active)
- Potency [3]: 14.8 nM (active) and 184 nM (active)
- Potency [4]: 16.6 µM (active)
- Potency [5]: 0.0262 µM (active)

Structure (SMILES): NC1=N[C@H]2[C@H](CS[C@H]2CCCCC(=O)O)N1
- Potency [1]: inactive
- Potency [2]: inactive
- Potency [3]: inactive
- Potency [4]: inactive
- Potency [5]: inactive
- Potency [6]: inactive

Structure (SMILES): C[N+]1(C)[C@@H]2C[C@@H](OC(=O)C(O)(c3cccs3)c3cccs3)C[C@H]1[C@@H]1O[C@@H]12
- Potency [1]: inactive
- Potency [2]: inactive
- Potency [3]: inactive
- Potency [4]: inactive
- Potency [5]: inactive
- Potency [6]: inactive

Structure (SMILES): OC[C@@H](O)[C@@H](O)[C@H](O)[C@@H](O)CO
- Potency [1]: inactive
- Potency [2]: inactive
- Potency [3]: inactive
- Potency [4]: inactive
- Potency [5]: inactive
- Potency [6]: inactive

Structure (SMILES): C=C1C[C@@]2(O)O[C@@]3(C[C@H]2C(C)C)[C@H](C)CC[C@H]13
- Potency [1]: inactive
- Potency [2]: inactive
- Potency [3]: inactive
- Potency [4]: inactive
- Potency [5]: inactive
- Potency [6]: inactive

Structure (SMILES): CC1(C)[C@H](O[C@H]2O[C@H](C(=O)O)[C@@H](O)[C@H](O)[C@H]2O[C@@H]2O[C@H](C(=O)O)[C@@H](O)[C@H](O)[C@H]2O)CC[C@@]2(C)[C@H]1CC[C@]1(C)[C@H]2C(=O)C=C2[C@H]3C[C@@](C)(C(=O)O)CC[C@]3(C)CC[C@]21C
- Potency [1]: inactive
- Potency [2]: inactive
- Potency [3]: inactive
- Potency [4]: inactive

Structure (SMILES): O=C(O)C=Cc1ccc(Cn2ccnc2)cc1
- Potency [1]: inactive
- Potency [2]: inactive
- Potency [3]: inactive
- Potency [5]: inactive

Structure (SMILES): CC(=O)N[C@@H]1[C@H](O[C@@H]2c3ccc(c(Cl)c3)Oc3cc4cc(c3O[C@H]3O[C@H](CO)[C@@H](O)[C@H](O)[C@H]3NC(=O)CCCCCCCC(C)C)Oc3ccc(cc3Cl)C[C@H]3NC(=O)[C@H](N)c5ccc(O)c(c5)Oc5cc(O)cc(c5)[C@H](NC3=O)C(=O)N[C@H]4C(=O)N[C@H]3C(=O)N[C@@H]2C(=O)N[C@@H](C(=O)O)c2cc(O)cc(O[C@H]4O[C@H](CO)[C@@H](O)[C@H](O)[C@H]4O)c2-c2cc3ccc2O)O[C@H](CO)[C@@H](O)[C@@H]1O
- Potency [1]: inactive
- Potency [2]: inactive
- Potency [3]: inactive
- Potency [5]: inactive
- Potency [6]: inactive

Structure (SMILES): C#Cc1cccc(Nc2ncnc3cc(OCCOC)c(OCCO)cc23)c1
- Potency [1]: 8330 nM (active)
- Potency [3]: 23.5 µM (active)
- Potency [4]: inactive

Structure (SMILES): O=c1[nH]c(=O)n([C@H]2C[C@@H](O)[C@@H](CO)O2)cc1F
- Potency [1]: 59 nM (active)
- Potency [3]: 1.66 µM (active)
- Potency [4]: 0.833 µM (active)

Structure (SMILES): CC(=O)O[C@H]1C[C@@H]2CC[C@H]3[C@H]4C[C@H]([N+]5(C)CCCCC5)[C@@H](OC(C)=O)[C@@]4(C)CC[C@@H]3[C@@]2(C)C[C@H]1N1CCCCC1
- Potency [1]: 7430 nM (active)
- Potency [3]: inactive

Structure (SMILES): CCOC(=O)N1CCN([N+]([O-])=NOc2ccc([N+](=O)[O-])cc2[N+](=O)[O-])CC1
- Potency [1]: 3720 nM (active)
- Potency [2]: inactive
- Potency [3]: inactive
- Potency [5]: inactive
- Potency [6]: 18.7 µM (active)

Structure (SMILES): O=C1NC(=O)[C@@H](c2cn3c4c(cccc24)CCC3)[C@H]1c1c[nH]c2ccccc12
- Potency [1]: 166 nM (active)
- Potency [3]: 0.469 µM (active)
- Potency [4]: 6.62 µM (active)

Structure (SMILES): CC(=O)O[C@H]1C[C@@H]2CC[C@H]3[C@H]4C[C@H]([N+]5(C)CCCCC5)[C@@H](OC(C)=O)[C@@]4(C)CC[C@@H]3[C@@]2(C)C[C@H]1[N+]1(C)CCCCC1
- Potency [1]: 2350 nM (active)
- Potency [2]: inactive
- Potency [3]: inactive
- Potency [5]: inactive
- Potency [6]: inactive
